Screening results (PubChem)
In the library only some 3.5% were active in any assay of this set; here they are far more common.
TEAD-YAP inh = TEAD-YAP interaction inhibition, primary screen, TEAD-YAP interaction inhibitor project, luminescence, HEK-TIYL cells. TEAD-Gal4/YAP UAS-luciferase luminescence. inhibition, % at 9.12 µM. 640,000 compounds, 1.4% hits. AID 1259422, 2018; in the data active = inhibition above about 32%;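 also: 0% = median of test compound wells and 100% = reference inhibitor wells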
FBW7 activator = FBW7 E3 ligase activators, primary screen, biochemical, AlphaScreen, human | F-box/WD repeat-containing protein 7 (Homo sapiens), Q969H0 | 650,000 compounds, 0.13% hits | normalized activity (activation), % at 26.1 µM | AlphaScreen FBW7–phospho-cyclin E peptide binding, activator screen; in the data active = normalized activity above about 1.9%;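 also: purified mutant Fbw7 with reduced substrate affinity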
GPR151 activ = activators of human GPR151, primary screen, cell-based, PathHunter beta-arrestin, luminescence | G-protein coupled receptor 151 (Homo sapiens), Q8TDV0 | PathHunter beta-arrestin GPR151 cells | 650,000 compounds, 1% hits | activation, % at 11.2 µM; in the data active = activation above about 4.9%;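 also: 0% = median of compound wells and 100% = cells with positive control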
MITF primary = MITF inhibitors, primary screen, biochemical, AlphaScreen, human | 650,000 compounds, 0.91% hits | Microphthalmia-associated transcription factor (Homo sapiens), O75030 | AlphaScreen MITF homodimerization, bead proximity signal | inhibition, % at 2.6 µM; in the data active = inhibition above about 50%;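 also: 0% = vehicle wells with protein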
Target sequence (O75030 whole entry, looked up): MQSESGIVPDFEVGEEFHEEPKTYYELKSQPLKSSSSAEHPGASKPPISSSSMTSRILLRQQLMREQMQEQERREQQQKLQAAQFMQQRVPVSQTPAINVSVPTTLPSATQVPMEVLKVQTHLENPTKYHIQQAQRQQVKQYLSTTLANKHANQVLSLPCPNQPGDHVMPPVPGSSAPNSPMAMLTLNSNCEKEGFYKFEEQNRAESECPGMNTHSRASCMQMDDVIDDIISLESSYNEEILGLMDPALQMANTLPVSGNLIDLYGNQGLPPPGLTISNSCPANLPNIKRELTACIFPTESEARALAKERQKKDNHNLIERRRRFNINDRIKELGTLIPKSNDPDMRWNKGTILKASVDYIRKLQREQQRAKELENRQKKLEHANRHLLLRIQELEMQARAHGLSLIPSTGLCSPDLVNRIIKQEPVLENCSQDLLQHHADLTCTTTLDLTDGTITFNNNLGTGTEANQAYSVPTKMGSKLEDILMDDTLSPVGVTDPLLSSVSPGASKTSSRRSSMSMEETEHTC
Active calls of the source: *.

SMILES | TEAD-YAP inh | FBW7 activator | GPR151 activ | MITF primary
O=C(NCCc1ccccc1)c1ccc(OC2CCN(C(=O)c3ccoc3)CC2)cc1 | 52.7* | -0.2 | 1.3 | 10.7
CC1=C(C(=O)Nc2ccc(Br)cn2)C(c2cccs2)C2=C(CC(C)(C)CC2=O)N1 (configuration not stated) | 35.3* | 0.1 | 0.0 | -0.5
OC1CCC(Nc2nc(NC3CCN(Cc4ccccc4)CC3)c3ncn(Cc4ccc(C(F)(F)F)cc4)c3n2)CC1 (configuration not stated) | 49.4* | 0.0 | 2.9 | 2.5
CCc1ccc(C(=O)Nc2cccc(NC(=O)c3ccc(CC)cc3)n2)cc1 | -18.1 | 0.2 | -1.4 | 8.1
O=C(CSc1nc2[nH]ncc2c(=O)n1-c1ccc(Cl)cc1Cl)NC1CCCCNC1=O (configuration not stated) | -2.5 | 0.2 | -0.4 | -7.6
Cc1ccc(NC(=O)CCOc2ccccc2)cc1Cl | -23.1 | 2.4* | -0.2 | 9.6
CCN1CCN(C(=O)c2cc3c(=O)[nH]c4ccc(C)cc4c3s2)CC1 | 37.4* | 0.0 | 1.0 | 18.4
CCOc1ccc(S(=O)(=O)N2CCCc3ccccc32)c2cccnc12 | 48.5* | -0.2 | -0.7 | -9.2
Nc1c(C(=O)Nc2ccc(Br)cc2)nnn1Cc1cccc(Cl)c1 | 6.1 | 0.2 | 0.2 | 16.6
[O-][n+]1onc2cc(Br)cnc21 | -3.1 | -0.3 | -1.5 | 61.1*
OC1CCN(Cc2ccccc2C(F)(F)F)CC1 | 5.7 | 0.1 | 0.5 | 40.0
O=C(O)Cn1nc(Cc2ccncc2)c2ccccc2c1=O | 1.6 | 0.7 | -0.6 | 16.3
Cc1ccc(-c2nnc(Cc3ccc([N+](=O)[O-])cc3)o2)cc1 | 60.9* | 0.3 | -0.6 | 21.9
CCOC(=O)C/C(C)=N/c1ccnn1-c1ccccc1 | 76.4* | -0.1 | -4.0 | 2.2
CCC(=O)Nc1ccc(S(=O)(=O)N2c3ccccc3CC2C)cc1 (configuration not stated) | 6.7 | -0.1 | 1.2 | -8.1
COc1cc(NC(=O)c2sc3ncnc(N4CCN(c5ccccc5F)CC4)c3c2C)cc(OC)c1OC | 32.2* | -0.1 | 0.6 | 18.8
Cc1ccc(CS(=O)(=O)CCC(=O)NC2CCCC(C)C2C)cc1 (configuration not stated) | 11.9 | 0.1 | 2.3 | 5.4
Cc1ccc(/C=C2/N=C(c3cccc([N+](=O)[O-])c3C)OC2=O)cc1 | -2.6 | 0.1 | 3.8 | 5.3
O=C(Nc1cccc(C(F)(F)F)c1)c1nn2c(C(F)(F)F)cc(-c3ccccc3)nc2c1Br | -2.8 | -0.1 | -0.6 | 22.9
CS(=O)(=O)c1ccc(N2CCN(Cc3ncc[nH]3)CC2)c(F)c1 | -1.8 | 0.2 | 1.8 | 17.2
COc1ccccc1NC(=O)C1=C(C)NC(SCC(=O)Nc2ccccc2C)=C(C#N)C1c1ccccc1 (configuration not stated) | -4.9 | 0.1 | -0.9 | -3.1
Cc1ccc2oc(=O)c3cnn(CC(=O)N4CCC(C)CC4)c3c2c1 | 13.2 | 0.6 | -0.5 | 8.2
COc1ccc(CCN(C)C2CCCN(C(=O)Cn3cncn3)C2)cc1OC (configuration not stated) | 6.1 | 0.1 | 0.0 | 2.9
CN=c1scc(-c2cccs2)n1/N=C/c1ccc(O)c(O)c1O | 71.2* | -0.7 | -2.6 | 32.0
CCOC(=O)c1ccc(NC(=O)C(C)Oc2ccc(Br)cc2)cc1 (configuration not stated) | 2.7 | -0.2 | -0.7 | 7.9
SMILES | TEAD-YAP inh | FBW7 activator | GPR151 activ | MITF primary
O=C(NNC(=O)c1ccc([N+](=O)[O-])cc1Cl)c1cc(Cl)ccc1O | -17.9 | -0.5 | -0.1 | -7.2
CCCn1c2ccccc2c2nc3cc(OC)c(OC)cc3nc21 | 9.6 | 3.7* | 2.1 | -9.6
Cc1ccc(-c2c3c(nc4sc(C(=O)Nc5ccccc5)c(N)c24)CCCC3)cc1 | 2.2 | -0.1 | -1.6 | -16.9
CC(=O)Nc1ccc(Nc2ncnc3nc(Nc4ccc(N5CCOCC5)cc4)[nH]c23)cc1 | 0.1 | -0.1 | 0.7 | 10.3
Cc1noc(C)c1-c1nc(NC2CC2)c2ncn(Cc3ccc(C(F)(F)F)cc3)c2n1 | -6.3 | 0.1 | 0.0 | 14.5
CCc1n[n+](CC(=O)c2ccccc2)c(N)s1 | 57.1* | 0.2 | -9.2 | 10.7
CCN1CCN(c2cc(F)cc(-c3ccnc(Nc4ccc(-n5nc(C)nc5C)cc4)n3)c2)CC1 | 67.5* | 0.6 | 1.9 | 15.5
CC1(C)C(C(=O)O)N2C(=O)C(NC(=O)C(C(=O)O)c3ccccc3)C2S1=O (configuration not stated) | 1.0 | 2.5* | -1.1 | 23.3
O=[N+]([O-])c1cccnc1N/N=C/c1ccccc1O | 46.7* | -0.3 | -2.4 | 13.8
COc1ccc(N2C(=O)C3CCCN3C2c2cccc(F)c2)cc1 (configuration not stated) | 0.8 | 0.2 | 0.9 | 5.0
COc1ccc(/C=N/Nc2ccc(C(=O)O)cc2)cc1Br | 45.4* | -0.1 | -9.0 | 8.6
CCOc1ccc(N2C(=O)c3ccc(Cl)cc3C2=O)cc1 | -0.9 | 0.0 | 0.0 | 10.9
CCN(CC)C(=O)c1ccc(S(=O)(=O)c2ccc(Br)cc2)c([N+](=O)[O-])c1 | 48.6* | 0.2 | -1.5 | 10.7
Cc1ccccc1Nc1nc(Cl)nc(Nc2ccccc2C)n1 | 44.9* | -0.2 | 0.8 | 4.8
CC(=O)N1CCc2c(sc(NC(=O)/C=C/c3cccs3)c2C(N)=O)C1 | 40.8* | 0.0 | -1.5 | 10.0
COc1cc(OC)c(-c2c3cc(O)c(=O)cc-3oc3cc(O)c(O)cc23)cc1OC | 7.8 | -0.2 | -1.0 | 110.0*
Cc1ccc(N=Cc2sc3ccccc3c2O)cc1 | 79.7* | -0.2 | -9.6 | 3.6
O=C(c1ccco1)N1CCN(c2ncc(-c3cccnc3)n3ccnc23)CC1 | -70.5 | 2.3* | 1.3 | -24.3
Cc1ccc(-c2cc(C(=O)N/N=C/c3cc(Br)ccc3O)n[nH]2)o1 | 44.6* | -0.2 | 2.4 | 27.0
C=CCNc1nc2c(c(=O)n(C)c(=O)n2C)n1Cc1ccccc1 | 34.5* | 0.1 | 2.0 | 14.3
COc1ccc(-n2c(C)cc(C)c(C(N)=O)c2=O)cc1 | 0.9 | -0.1 | -0.5 | 11.2
Cc1cc(C)n(Cc2cccc(C(=O)N/N=C/c3ccc(O)cc3O)c2)n1 | 18.2 | -0.8 | 0.0 | 21.6
Cn1c(Nc2nc(Nc3ccc4c(c3)OCO4)c3ncn(-c4ccsc4)c3n2)nc2ccccc21 | -19.0 | 0.5 | -0.9 | 12.4
c1csc(CCNc2ncnc3sc4c(c23)CCC4)c1 | 37.0* | 0.1 | 2.1 | 20.9
